# From PubChem
# NPC1 prom act: qHTS Assay for NPC1 Promoter Activators; Huh7 NPC1 promoter luciferase reporter, 24 h; Potency, µM (doses to about 9.22 µM), for inactives: top-dose activation, actives largely listed as activators; 320,000 compounds, 2.4% hits; AID 485313, 2010; note: % of control where 0% means no effect; nearly all actives have a fitted effect of over 60% in size
#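 Quantitative HTS used a cell-based reporter: Huh7 cells stably bearing the NPC1 promoter upstream of luciferase were treated with compounds for 24 h, and promoter activation was read as luminescence.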
# SMN2 splice up: qHTS Assay for Enhancers of SMN2 Splice Variant Expression | HEK293 SMN2-luciferase splicing reporter, luminescence, 30-36 h | AID 1458, 2008 | Potency, µM (highest dose often 46.1 µM), for the others: at the top dose activity change, positive = activation, most hits filed as activators | 210,000 compounds, 2.8% hits; note: % of control where 0% means no effect; nearly all actives have a fitted effect of over 55% in size
#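 HEK293 cells carry an SMN2 minigene-luciferase reporter in which exon 7 inclusion puts luciferase in frame. Cells were seeded at 2000 cells/well, attached for 10-12 hours, then exposed to compounds for 30-36 hours at 37C before ONE-Glo luminescence.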
# Luc counter: Counterscreen for Luciferase (Kinase-Glo TM) Inhibition | Luciferin 4-monooxygenase (Photuris pensylvanica), Q27757 | Kinase-Glo luciferase, ATP luminescence, 8 min | Potency, µM (doses to about 38.3 µM), inactives show top-dose activity change, negative = inhibition, usual class: inhibitors | 200,000 compounds, 0.28% hits | AID 1379, 2008; note: % is set by controls: 0 for no effect and ±100 for the full control effect; nearly all actives have a fitted effect of over 60% in size
#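 Compounds were added to a substrate mix at pH 7.2 (50 mM imidazole, 10 uM ATP, within the enzyme's linear range), followed by Kinase-Glo detection reagent; luminescence was measured after 8 minutes at ambient temperature.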
# FLuc modulator: qHTS profiling assay for firefly luciferase inhibitor/activator using purifed enzyme and Km concentrations of substrates (counterscreen for miR-21 project); 360,000 compounds, 6.9% hits; purified FLuc, Km substrates, luminescence inhibition; AID 588342, 2011; Potency, µM (series often up to 57.5 µM), for the others: at the highest dose activity change, negative = inhibition, hits mostly inhibitors;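 note: plate controls were vehicle for no effect and reference inhibitor for full effect; nearly all actives have a fitted effect of over 55% in size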
# Target sequence (P08659 whole entry, looked up): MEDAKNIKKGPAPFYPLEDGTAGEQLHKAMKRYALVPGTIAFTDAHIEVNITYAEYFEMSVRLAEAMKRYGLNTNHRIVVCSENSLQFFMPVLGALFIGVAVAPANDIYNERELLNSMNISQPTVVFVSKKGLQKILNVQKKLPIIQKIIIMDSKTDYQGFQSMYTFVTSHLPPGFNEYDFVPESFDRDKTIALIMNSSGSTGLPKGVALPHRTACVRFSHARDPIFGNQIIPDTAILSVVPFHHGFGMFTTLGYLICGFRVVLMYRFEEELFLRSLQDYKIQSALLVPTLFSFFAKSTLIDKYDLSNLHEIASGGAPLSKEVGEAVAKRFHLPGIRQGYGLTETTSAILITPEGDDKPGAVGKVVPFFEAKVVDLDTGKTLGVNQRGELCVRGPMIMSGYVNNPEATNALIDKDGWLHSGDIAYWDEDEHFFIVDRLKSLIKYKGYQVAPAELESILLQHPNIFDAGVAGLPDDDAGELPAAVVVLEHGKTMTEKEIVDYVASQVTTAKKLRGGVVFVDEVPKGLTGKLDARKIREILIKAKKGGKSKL
#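 Purified P. pyralis luciferase, 10 nM final, with Km-level 10 uM D-luciferin and 10 uM ATP in 50 mM Tris acetate pH 7.5, 10 mM Mg acetate, 0.01% Tween-20, 0.05% BSA; 6-point qHTS titration about 60 µM downward; luminescence read.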
# ELG1 genotoxic: qHTS screen for small molecules that induce genotoxicity in human embryonic kidney (HEK293T) cells expressing luciferase-tagged ELG1. 330,000 compounds, 1.3% hits. HEK293T ELG1-luciferase reporter, luminescence, 16 h. AID 504466, 2011. Potency, µM (top dose mostly 46 µM), without a hit: top-dose activity change, positive = activation, usual class: activators; note: % of control where 0% means no effect; nearly all actives have a fitted effect of over 60% in size
#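 After overnight (16 hr) compound treatment at 37 °C, ELG1-luciferase HEK293T cells were lysed with ONE-Glo; luminescence quantified 30 min later at room temperature.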
# Rab9 prom act: qHTS Assay for Rab9 Promoter Activators | Huh7 Rab9 promoter-luciferase reporter, luminescence, 24 h | Potency, µM (doses to about 9.22 µM), inactives show top-dose activation, negative = inhibition, most hits filed as activators | 320,000 compounds, 2.8% hits | AID 485297, 2010; note: % of control where 0% means no effect; nearly all actives have a fitted effect of over 60% in size
#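 Huh7 reporter line, Rab9 promoter upstream of luciferase. Compound exposure 24 h at 37 °C in reduced-serum medium with 10% FBS. Read-out: luminescence.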
# Starred values were filed as active, the others as inactive; ? = inconclusive; nt = no result given; [ ] = dose if it differs, or a comment. Rows were chosen to be rich in hits. Some 7.4% of all compounds tested hit in one or more screens of this group. Calls come from the whole dose curve; as a rule, active = well fitted curve in the direction sought with a large enough effect; inconclusive = small, poorly fitted or top-dose-only effect, or another doubt; inactive = no such curve, though single readings can be large; an effect the other way counts as inactive or inconclusive. Potency is the fitted concentration of half-maximal effect.
SMILES,NPC1 prom act,SMN2 splice up,Luc counter,FLuc modulator,ELG1 genotoxic,Rab9 prom act
Cc1ccc(N=Cc2sc(O)c3ccccc23)c(C)c1,?,11µM*,1%,?,11%,1µM*
Cc1cccc(NC(=S)NCc2ccccc2Cl)c1C,-2%,nt,nt,10%,1%,6%
Cc1cc(OCC(=O)Nc2cccc(S(=O)(=O)NC3=NCCCCC3)c2)ccc1Cl,0%,-14%,0%,17µM*,-5%,0%
Cc1ccc2nc(NS(=O)(=O)c3ccc(Cl)cc3)c(Nc3ccc(C(=O)O)cc3)nc2c1,nt,-23%,nt,11µM*,nt,nt
CCC/C(=N/NC(=O)c1ccc2c(c1)OCO2)c1cccs1,13%,20µM*,-13%,17µM*,13%,?
CCOC(=O)c1sc(=NC(=O)c2ccc(OC)c(OC)c2)n(C)c1C,12%,-5%,-1%,-19%,11%,11%
O=C(O)C1CC(=O)N(c2ccc(OCc3ccc(Cl)cc3Cl)cc2)C1 (stereo not given),-2%,10%,20%,17µM*,2%,-5%
COc1ccccc1N=C1NC(=O)/C(=C/c2ccc(N(C)C)cc2)S1,-11%,nt,nt,1.1µM*,?,4%
C[N+]1(CCC(=O)c2ccco2)CC2CCC(CC2)C1 (stereo not given),nt,6%[9.22 µM],-2%[7.66 µM],nt,nt,nt
O=C(O)c1ccc(NS(=O)(=O)c2ccsc2C(=O)O)c(O)c1,nt,-3%,3%,nt,nt,nt
COc1ccc(C(C(=O)NCc2ccccc2)N(C(=O)Cn2nnc3ccccc32)c2cccc(OC)c2)cc1 (stereo not given),nt,-2%,nt,1%,nt,nt
COc1ccc2nc(NCc3ccccc3)[nH]c2c1,17%,13µM*,-1%,15µM*,?,?
Cc1ccc(NC(=O)c2sc(-n3nc(C)c(CCC(C)C)c3C)nc2C)cc1C,nt,nt,nt,-1%,nt,nt
CCCOc1ccc(-c2nonc2NC(=O)COc2ccc(C)cc2)cc1OCCC,nt,-6%,nt,1%,nt,nt
CCN(CC)c1ncnc2c1cnn2Cc1ccc(C)cc1,2%,nt,nt,5%,-1%,-5%[1.84 µM]
O=C(COc1cccc(NC(=O)c2ccccc2)c1)c1ccc(F)cc1,5%,-58%,2%,15µM*,-7%,-2%
CC(=O)NC(c1ccco1)c1cc(Br)c2cccnc2c1O (stereo not given),-5%,nt,nt,1%,nt,-27%
CC(C)(C)c1ccc(CNc2ccc([N+](=O)[O-])cn2)cc1,26%,?,-1%,12µM*,?,?
COc1ccccc1CNC(=O)CSc1nc(C)cs1,-1%,2%,2%,3%,1%,-3%
COc1ccc(NC(=O)C2CCCN2S(=O)(=O)c2cccs2)c([N+](=O)[O-])c1 (stereo not given),-1%,nt,nt,3%,-2%,0%
Cc1ccc(C2Nc3ccccc3-c3nc4ccccc4n32)o1 (stereo not given),?,11µM*,-7%,11µM*,?,?
O=C(CSc1ccc(-c2ccccc2)nn1)Nc1ccc2c(c1)OCCO2,21%,16µM*,-1%,11µM*,?,?
COc1ccc(C2c3[nH]c4ccccc4c3CCN2C(=O)Cc2nonc2C)c(F)c1 (stereo not given),20%,nt,nt,4.8µM*,10%,?
O=C(CSc1ncc(-c2ccccc2)n1-c1ccccc1)NCc1ccco1,0%,2%,0%,-1%,-20%,-9%
c1cc2c3c(cccc3c1)NC(c1ccc3c(c1)OCO3)N2,?,nt,nt,27µM*,2%,0%
SMILES,NPC1 prom act,SMN2 splice up,Luc counter,FLuc modulator,ELG1 genotoxic,Rab9 prom act
Cc1ccc(Cn2cc(CCC(=O)NCC(C)c3ccccc3)c3ccccc32)cc1 (stereo not given),nt,nt,nt,-11%,nt,nt
Cc1ccc(-c2csc(N/N=C/c3ccco3)n2)c(C)c1,14%,4µM*,-2%,-13%,19%,18%
Cc1cccc(C)c1NC(=O)[C@H](C)N,nt,0%[20.6 µM],-1%[17.1 µM],nt,nt,nt
COc1ccc(CC(=O)N(C)CC(=O)Nc2ccc(F)cc2)cc1S(=O)(=O)N1CCOCC1,-3%,nt,nt,3%,3%,-4%
Oc1ccc(/C=N/Nc2cccc(Cl)n2)c(O)c1,?,nt,nt,5.4µM*,?,8%
CCCC1CC(C)(c2csc(Nc3ccc(OCC)cc3)n2)OC1=O (stereo not given),0%,-92%,2%,19µM*,8%,-2%
COc1ccc(-c2nc3ccccc3s2)cc1NC(=O)c1cc(OC)c(OC)c(OC)c1,nt,4%,nt,?,nt,nt
CN=c1scc(-c2ccccc2F)n1/N=C/c1ccc[nH]1,-41%,-110%,11µM*,0.027µM*,-17%,-30%
CCOC(=O)C1CCN(c2ncnc3c2cnn3-c2ccc(Cl)cc2)CC1,1%,-46%,0%,?,0%,-2%
O=C1NC(=Nc2ccccc2)S/C1=C\c1cccn1-c1ccccc1,-1%,?,-2%,11µM*,?,24%
Cc1c(C(=O)NCc2ccc(F)cc2)sc2nc(-c3ccc(F)cc3)cn12,nt,nt,nt,-8%,nt,nt
Cc1cccc(C(=O)Nc2sc(C)c(-c3ccccc3)c2C#N)c1,2.8µM*,?,3%,4.3µM*,?,1.6µM*
CCCN1CCN(CCCNC(=O)C2CCCN(c3nc4ccc(OCC)cc4s3)C2)CC1 (stereo not given),-2%,10%,-1%,2%,1%,-12%
COc1ccc(NC(=O)C(=O)NCCc2csc3nc(-c4ccccc4F)nn23)cc1OC,nt,nt,nt,-1%,nt,nt
CC(=O)c1ccc(OC(=O)CCc2ccccc2)cc1,-1%,nt,nt,?,1%,4%
CC1CCCN(CC(O)COc2ccc(S(=O)(=O)N3CCCC3)cc2[N+](=O)[O-])C1 (stereo not given),1%,nt,nt,3%,1%,-12%
Cc1ccn(-c2ccc(NC(=O)c3cccs3)cc2)n1,0.71µM*,nt,nt,3µM*,?,0.63µM*
CCc1ccc(-c2ccc(C(=O)C(F)(F)F)[nH]2)cc1,2µM*,?,-2%,2.1µM*,?,1.1µM*
COc1cccc(/C=N/n2c(C)nc3ccccc32)c1OC,0%,-48%,-4%,?,-3%,-3%
O=c1c2ccccc2n(Cc2ccccc2F)c(=O)n1-c1cccc(F)c1,nt,6%,nt,0%,nt,nt
CN(c1cccc(NC(=O)c2ccc(C(C)(C)C)cc2)c1)S(C)(=O)=O,11%,nt,0%,0.48µM*,-16%,?
CC1Cc2cc(S(=O)(=O)N3CCN(c4ccccc4F)CC3)ccc2N1C(=O)C1CC1 (stereo not given),-9%,nt,nt,2%,-6%,-4%
C/C(=N\NC(=O)c1ccc(O)cc1O)c1cccnc1,24%,nt,nt,9.5µM*,11%,?
COc1cccc(Nc2nnc(SCC3CCCCO3)s2)c1 (stereo not given),29%,-28%,7%,12µM*,14%,10%
